This passage reports binding signal results from article PMC11006913.

What all share (test): PBM; 200 nM protein, PBS
Conditions in all cases: dsDNA, one strand shown

The target of experiment [1] is HOXB9 (Homo sapiens, UniProt P17482 171-250, T197M).
In experiment [2] the target is HOXA4 (Homo sapiens, UniProt Q00056 201-287, W262R).
For the next experiment, the target named is T1, VENTX (Homo sapiens, UniProt O95231 78-163).
T1 sequence: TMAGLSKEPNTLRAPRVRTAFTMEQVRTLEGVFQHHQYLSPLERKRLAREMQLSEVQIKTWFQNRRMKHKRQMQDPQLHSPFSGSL

Experiment [3] concerns the target HOXA7 (Homo sapiens, UniProt P31268 116-202).
The target in experiment [4] is HOXB6 (Homo sapiens, UniProt P17509 132-218, K202E).
Chain of HOXB6 (Homo sapiens, UniProt P17509 132-218, K202E) (P17509 132-218 K202E): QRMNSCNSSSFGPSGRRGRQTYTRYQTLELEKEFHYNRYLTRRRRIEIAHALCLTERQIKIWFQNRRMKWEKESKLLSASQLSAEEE
Experiment [5] has as its target HOXA4 (Homo sapiens, UniProt Q00056 201-287).
The target of experiment [6] is HOXC10 (Homo sapiens, UniProt Q9NYD6 254-340, K271E).
Chain of HOXC10 (Homo sapiens, UniProt Q9NYD6 254-340, K271E) (Q9NYD6 254-340 K271E): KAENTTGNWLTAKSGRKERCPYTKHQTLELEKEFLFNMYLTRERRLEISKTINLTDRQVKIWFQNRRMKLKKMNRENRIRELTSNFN
For another experiment, the target named is VAX1 (Homo sapiens, UniProt Q5SQQ9 86-172).
Chain of VAX1 (Q5SQQ9 86-172): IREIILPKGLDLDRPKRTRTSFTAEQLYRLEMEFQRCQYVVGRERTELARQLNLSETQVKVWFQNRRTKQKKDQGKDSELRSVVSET
In experiment [7] the target is HOXB9 (Homo sapiens, UniProt P17482 171-250, R186Q).
Chain of HOXB9 (Homo sapiens, UniProt P17482 171-250, R186Q) (P17482 171-250 R186Q): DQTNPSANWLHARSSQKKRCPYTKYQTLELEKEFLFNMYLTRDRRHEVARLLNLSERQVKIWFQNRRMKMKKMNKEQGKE
Experiment [8] concerns the target HOXC9 (Homo sapiens, UniProt P31274 178-260, R222W).
Another experiment deals with T2, PAX4 (Homo sapiens, UniProt O43316 9-242, R227W).
T2 sequence: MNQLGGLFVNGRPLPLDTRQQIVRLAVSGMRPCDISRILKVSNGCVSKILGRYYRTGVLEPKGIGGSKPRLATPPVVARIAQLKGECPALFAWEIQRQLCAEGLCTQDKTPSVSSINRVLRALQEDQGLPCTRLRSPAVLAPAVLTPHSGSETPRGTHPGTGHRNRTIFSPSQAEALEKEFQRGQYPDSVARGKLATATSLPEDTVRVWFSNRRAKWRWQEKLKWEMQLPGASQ

Experiment [9] deals with HOXA2 (Homo sapiens, UniProt O43364 129-215, Y150S).
Chain of HOXA2 (Homo sapiens, UniProt O43364 129-215, Y150S) (O43364 129-215 Y150S): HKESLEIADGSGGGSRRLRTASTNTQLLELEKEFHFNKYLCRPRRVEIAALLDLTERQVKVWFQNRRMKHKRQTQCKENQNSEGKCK
Experiment [10] addresses HOXA7 (Homo sapiens, UniProt P31268 116-202, W177C).
Experiment [11] concerns the target HOXA2 (Homo sapiens, UniProt O43364 129-215).
Experiment [12] addresses HOXB6 (Homo sapiens, UniProt P17509 132-218).
Experiment [13] concerns the target HOXC9 (Homo sapiens, UniProt P31274 178-260, K195R).
The target in experiment [14] is HOXC10 (Homo sapiens, UniProt Q9NYD6 254-340).
Chain of HOXC10 (Homo sapiens, UniProt Q9NYD6 254-340) (Q9NYD6 254-340): as the sequence (Q9NYD6 254-340 K271E) above, with E18K counted along it
Experiment [15] addresses HOXB9 (Homo sapiens, UniProt P17482 171-250).
The target in experiment [16] is HOXC9 (Homo sapiens, UniProt P31274 178-260).
Chain of HOXC9 (Homo sapiens, UniProt P31274 178-260) (P31274 178-260): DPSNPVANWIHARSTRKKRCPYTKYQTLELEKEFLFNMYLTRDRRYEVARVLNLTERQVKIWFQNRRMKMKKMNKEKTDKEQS
The target in experiment [17] is HOXC9 (Homo sapiens, UniProt P31274 178-260, R193K).
Chain of HOXC9 (Homo sapiens, UniProt P31274 178-260, R193K) (P31274 178-260 R193K): as the sequence (P31274 178-260) above, with R16K counted along it

Chain of HOXA2 (Homo sapiens, UniProt O43364 129-215) (O43364 129-215): as the sequence (O43364 129-215 Y150S) above, with S22Y counted along it
Chain of HOXA7 (Homo sapiens, UniProt P31268 116-202, W177C) (P31268 116-202 W177C): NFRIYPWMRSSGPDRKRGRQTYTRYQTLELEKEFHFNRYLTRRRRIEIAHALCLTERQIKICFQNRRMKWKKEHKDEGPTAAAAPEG
Chain of HOXA4 (Homo sapiens, UniProt Q00056 201-287) (Q00056 201-287): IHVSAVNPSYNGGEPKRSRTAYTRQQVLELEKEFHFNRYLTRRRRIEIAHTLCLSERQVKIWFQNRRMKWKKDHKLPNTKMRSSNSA
Chain of HOXA7 (Homo sapiens, UniProt P31268 116-202) (P31268 116-202): as the sequence (P31268 116-202 W177C) above, with C62W counted along it
Chain of HOXB9 (Homo sapiens, UniProt P17482 171-250, T197M) (P17482 171-250 T197M): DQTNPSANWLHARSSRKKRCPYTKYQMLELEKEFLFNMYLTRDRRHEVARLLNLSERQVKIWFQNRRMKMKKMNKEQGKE
Chain of HOXB6 (Homo sapiens, UniProt P17509 132-218) (P17509 132-218): as the sequence (P17509 132-218 K202E) above, with E71K counted along it
Chain of HOXA4 (Homo sapiens, UniProt Q00056 201-287, W262R) (Q00056 201-287 W262R): as the sequence (Q00056 201-287) above, with W62R counted along it
Chain of HOXC9 (Homo sapiens, UniProt P31274 178-260, R222W) (P31274 178-260 R222W): as the sequence (P31274 178-260) above, with R45W counted along it
Chain of HOXC9 (Homo sapiens, UniProt P31274 178-260, K195R) (P31274 178-260 K195R): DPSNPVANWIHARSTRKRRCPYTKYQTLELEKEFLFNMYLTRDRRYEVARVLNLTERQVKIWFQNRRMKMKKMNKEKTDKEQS
Chain of HOXB9 (Homo sapiens, UniProt P17482 171-250) (P17482 171-250): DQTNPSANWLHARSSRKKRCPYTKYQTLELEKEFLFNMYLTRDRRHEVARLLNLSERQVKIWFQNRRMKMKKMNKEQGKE

As for CCAATTAA, the binding signal in the experiment with HOXB9 [1] is 10 upbm affinity estimate (log intensity, higher = more binding, comparable within an allelic series); with HOXA4 [2], 10.6 upbm affinity estimate (log intensity, higher = more binding, comparable within an allelic series); with VENTX, 12.9 upbm affinity estimate (log intensity, higher = more binding, comparable within an allelic series); in the experiment with HOXA7 [3], 11.5 upbm affinity estimate (log intensity, higher = more binding, comparable within an allelic series); with HOXB6 [4], 10 upbm affinity estimate (log intensity, higher = more binding, comparable within an allelic series); with HOXA4 [5] it was 13.6 upbm affinity estimate (log intensity, higher = more binding, comparable within an allelic series). Also, the binding signal in the experiment with HOXC10 [6] is 11.9 upbm affinity estimate (log intensity, higher = more binding, comparable within an allelic series); with VAX1, 13 upbm affinity estimate (log intensity, higher = more binding, comparable within an allelic series); with HOXB9 [7], 11.4 upbm affinity estimate (log intensity, higher = more binding, comparable within an allelic series); with HOXC9 [8], 11.1 upbm affinity estimate (log intensity, higher = more binding, comparable within an allelic series); with PAX4 it was 11 upbm affinity estimate (log intensity, higher = more binding, comparable within an allelic series); with HOXA2 [9] it was 10.8 upbm affinity estimate (log intensity, higher = more binding, comparable within an allelic series). Moreover, the binding signal in the experiment with HOXA7 [10] is 8.83 upbm affinity estimate (log intensity, higher = more binding, comparable within an allelic series); with HOXA2 [11], 12.2 upbm affinity estimate (log intensity, higher = more binding, comparable within an allelic series); with HOXB6 [12] it was 11.9 upbm affinity estimate (log intensity, higher = more binding, comparable within an allelic series).
With ACAATTAA, the binding signal with HOXB9 [1] is 10.1 upbm affinity estimate (log intensity, higher = more binding, comparable within an allelic series); with HOXA4 [2] it was 10.5 upbm affinity estimate (log intensity, higher = more binding, comparable within an allelic series); in the experiment with HOXC9 [13], 12.5 upbm affinity estimate (log intensity, higher = more binding, comparable within an allelic series); in the experiment with HOXA7 [3], 11.6 upbm affinity estimate (log intensity, higher = more binding, comparable within an allelic series); in the experiment with HOXC10 [14] it was 12.2 upbm affinity estimate (log intensity, higher = more binding, comparable within an allelic series); in the experiment with HOXB6 [4], 10.1 upbm affinity estimate (log intensity, higher = more binding, comparable within an allelic series). Moreover, the binding signal with HOXB9 [15] was 11.8 upbm affinity estimate (log intensity, higher = more binding, comparable within an allelic series); with HOXC9 [16], 12.6 upbm affinity estimate (log intensity, higher = more binding, comparable within an allelic series); with HOXC9 [17] it was 12.5 upbm affinity estimate (log intensity, higher = more binding, comparable within an allelic series); with HOXA4 [5], 13.8 upbm affinity estimate (log intensity, higher = more binding, comparable within an allelic series); with HOXC10 [6] it was 12 upbm affinity estimate (log intensity, higher = more binding, comparable within an allelic series); with HOXB9 [7], 11.6 upbm affinity estimate (log intensity, higher = more binding, comparable within an allelic series). For the same sequence, the binding signal with HOXC9 [8] is 11 upbm affinity estimate (log intensity, higher = more binding, comparable within an allelic series); in the experiment with HOXA7 [10], 8.88 upbm affinity estimate (log intensity, higher = more binding, comparable within an allelic series); with HOXB6 [12], 11.9 upbm affinity estimate (log intensity, higher = more binding, comparable within an allelic series).
Take CAATTAAG: the binding signal was 10.6 upbm affinity estimate (log intensity, higher = more binding, comparable within an allelic series) with HOXA4 [2]; 12.5 upbm affinity estimate (log intensity, higher = more binding, comparable within an allelic series) in the experiment with VENTX; 11.5 upbm affinity estimate (log intensity, higher = more binding, comparable within an allelic series) in the experiment with HOXA7 [3]; 9.95 upbm affinity estimate (log intensity, higher = more binding, comparable within an allelic series) with HOXB6 [4]; 13.8 upbm affinity estimate (log intensity, higher = more binding, comparable within an allelic series) in the experiment with HOXA4 [5]; 13 upbm affinity estimate (log intensity, higher = more binding, comparable within an allelic series) in the experiment with VAX1. The binding signal is 10.7 upbm affinity estimate (log intensity, higher = more binding, comparable within an allelic series) with HOXA2 [9]; 8.83 upbm affinity estimate (log intensity, higher = more binding, comparable within an allelic series) with HOXA7 [10]; 12.2 upbm affinity estimate (log intensity, higher = more binding, comparable within an allelic series) in the experiment with HOXA2 [11]; 11.8 upbm affinity estimate (log intensity, higher = more binding, comparable within an allelic series) with HOXB6 [12].
On to GTAATTGA, for which the binding signal with HOXA4 [2] is 10.4 upbm affinity estimate (log intensity, higher = more binding, comparable within an allelic series); with HOXA7 [3], 11.2 upbm affinity estimate (log intensity, higher = more binding, comparable within an allelic series); with HOXA4 [5] it was 13.5 upbm affinity estimate (log intensity, higher = more binding, comparable within an allelic series); in the experiment with VAX1, 12.8 upbm affinity estimate (log intensity, higher = more binding, comparable within an allelic series); in the experiment with HOXA2 [9] it was 10.7 upbm affinity estimate (log intensity, higher = more binding, comparable within an allelic series); with HOXA7 [10], 8.88 upbm affinity estimate (log intensity, higher = more binding, comparable within an allelic series). Besides, the binding signal with HOXA2 [11] was 12.1 upbm affinity estimate (log intensity, higher = more binding, comparable within an allelic series).
In the case of GGCAATTA, the binding signal in the experiment with HOXB9 [1] was 10.2 upbm affinity estimate (log intensity, higher = more binding, comparable within an allelic series); in the experiment with HOXA4 [2] it was 10.5 upbm affinity estimate (log intensity, higher = more binding, comparable within an allelic series); with HOXC9 [13], 12.6 upbm affinity estimate (log intensity, higher = more binding, comparable within an allelic series); with VENTX, 12.5 upbm affinity estimate (log intensity, higher = more binding, comparable within an allelic series); in the experiment with HOXA7 [3], 11.7 upbm affinity estimate (log intensity, higher = more binding, comparable within an allelic series); in the experiment with HOXB6 [4] it was 9.93 upbm affinity estimate (log intensity, higher = more binding, comparable within an allelic series). Also, the binding signal with HOXB9 [15] is 11.8 upbm affinity estimate (log intensity, higher = more binding, comparable within an allelic series); in the experiment with HOXC9 [17], 12.5 upbm affinity estimate (log intensity, higher = more binding, comparable within an allelic series); with HOXA4 [5], 13.7 upbm affinity estimate (log intensity, higher = more binding, comparable within an allelic series); in the experiment with HOXC10 [6], 12 upbm affinity estimate (log intensity, higher = more binding, comparable within an allelic series); with VAX1, 12.9 upbm affinity estimate (log intensity, higher = more binding, comparable within an allelic series); with HOXB9 [7] it was 11.5 upbm affinity estimate (log intensity, higher = more binding, comparable within an allelic series). Besides, the binding signal with HOXA2 [9] was 10.8 upbm affinity estimate (log intensity, higher = more binding, comparable within an allelic series); with HOXA7 [10] it was 8.77 upbm affinity estimate (log intensity, higher = more binding, comparable within an allelic series); with HOXA2 [11], 12.5 upbm affinity estimate (log intensity, higher = more binding, comparable within an allelic series); with HOXB6 [12], 12.2 upbm affinity estimate (log intensity, higher = more binding, comparable within an allelic series).
